# From PubChem BioAssay (Tox21)
# “And” between values parts separate entries of the source, which are not always exact repeats. Equal values may be shown once. Results filed as inconclusive are left out. Entries that show only a call come without a potency. More than one record can exist for a structure, and the calls need not agree. The source made the active and inactive calls. The call rests on the fitted dose curve; in most records, active means well fitted cell-killing curve with a large enough effect in the repeat runs; inconclusive means weak or mixed curves; inactive means no such curve, though single readings can be large or run the other way.
# Experiment: qHTS assay for identifying genotoxic compounds that show differential cytotoxicity against isogenic chicken DT40 cell lines with known DNA damage response pathways - Rad54/Ku70 mutant cell line (AID 743015); further: nearly all actives have a fitted effect of over 60% in size
# Details: DT40 Rad54/Ku70 mutant viability, CellTiter-Glo, 40 h; series mostly up to 66.8 µM
# Excerpt: National Center for Advancing Translational Sciences [NCATS]
# NIH Chemical Genomics Center [NCGC]
# U.S. Environmental Protection Agency [EPA]
# National Institutes of Environmental Health Sciences [NIEHS]
# National Toxicology Program [NTP]
# U.S. Food and Drug Administration [FDA]
# DNA repair pathways play a critical role in cellular homeostasis by repairing DNA damage induced by endogenous processes and xenobiotics. Isogenic chicken DT40 cell lines deficient in different DNA repair pathways can be used to identify genotoxic compounds and aid in characterizing the nature of the DNA damage induced. Two DNA repair-deficient cell lines with disrupted genes, Rad54/Ku70 or Rev3, were used to screen the Tox21 10K compound library. Possible genotoxicity was based on the presence of a significant increase in cytotoxicity in one or more of the DNA repair-deficient cell lines compared to that observed in the parental DNA repair-proficient cell line. CellTiter Glo viability assay (Promega, Madison, WI) was used to measure cell viability in these cells after compound treatment. This assay includes the data from the Rad54/Ku70 mutant cell line.
# Tox21 Assay Protocol Summary:
# 300 DT40 mutant cells in 5 uL/well were dispensed into white, solid-bottom 1536-well plates using a Multidrop Combi (ThermoFisher Scientific, Waltham, MA) dispenser. After the assay plates were incubated at 37 C/5% CO2 for approximately 0.5 hour, 23 nL of compounds dissolved in DMSO, positive controls or DMSO only was transferred into the assay plate by a pintool work station (Kalypsys, San Diego, CA). The assay plates were incubated at 37 C/5% CO2 for 40 hours. After 5 uL per well of CellTiter-Glo reagent was added into each well of the assay plates, the plates were incubated for 30 min at room temperature and the luminescence intensity of the plates was measured using a ViewLux (PerkinElmer, Shelton, CT) plate reader.
# Potency means the concentration at half of the fitted maximal effect.
row,SMILES,Potency
1,NC(=O)c1cccc([N+](=O)[O-])c1,inactive
2,CCCCCCCC/C=C\CCCCCCCCN,inactive
3,COc1ccc(NC(=O)CC(C)=O)cc1,inactive
4,CCCNCCC,inactive
5,O=C1OC2(c3ccc(O)cc3Oc3cc(O)ccc32)c2ccc(N=C=S)cc21,inactive
6,CCCC(=O)OC(C)(C)Cc1ccccc1,inactive
7,S=C([S-])NCCNC(=S)[S-].S=C([S-])NCCNC(=S)[S-].[Mn+2].[Zn+2],29.8 µM (active)
8,CCCCCCCCCCCCCC[N+](C)(C)C,376 nM (active) and 469 nM (active) and 217 nM (active)
9,CC(C(=O)O)c1ccc2c(c1)[nH]c1ccc(Cl)cc12 (stereo not given),inactive
10,O=C(O)CN(CCN(CC(=O)O)CC(=O)O)CC(=O)O,inactive
11,Clc1sc(Cl)c(Cl)c1Cl,inactive
12,C#CC1(O)CC[C@H]2[C@@H]3CCC4=CCCC[C@@H]4[C@H]3CC[C@@]21C (stereo not given in full),11.4 µM (active) and 15.4 µM (active)
13,O=C(O)c1cc(N=Nc2ccc([N+](=O)[O-])cc2)ccc1O,inactive
14,O=C(O)c1cc(=O)c2ccccc2o1,inactive
15,Nc1nc(-c2ccccc2)cs1,inactive
16,Cc1cc(-n2nc3ccc(Cl)cc3n2)c(O)c(C(C)(C)C)c1,inactive
17,c1cnccn1,inactive
18,CCCCCCCCCCCCCC[N+](C)(C)Cc1ccccc1,750 nM (active) and 493 nM (active)
19,O=c1[nH]c(=O)n([C@H]2C[C@H](O)[C@@H](CO)O2)cc1F,0.0019 µM (active)
20,CCOC(=O)c1ccc(C2CCC(NC[C@H](O)COc3ccc(O)c(NS(C)(=O)=O)c3)CC2)cc1 (stereo not given in full),0.113 µM (active)

row,SMILES,Potency
1,CCCCOC(=O)CO,inactive
2,Cc1c(C)c([N+](=O)[O-])c(C(C)(C)C)c([N+](=O)[O-])c1C,inactive
3,C=C(C)c1cccc(C(=C)C)c1,inactive
4,O=C1c2ccccc2C(=O)N1SC1CCCCC1,17.2 µM (active) and 4.33 µM (active)
5,CCC(CC)C(C)CCOC(C)=O (stereo not given),inactive
6,Nc1ccc(C(=O)O)c(O)c1,inactive
7,O=C(O)Cc1ccccc1Nc1c(Cl)cccc1Cl,inactive and 68.6 µM (active)
8,Cc1ccc(C(=O)O)cc1,inactive
9,c1ccc(C(O[C@@H]2CCCN(CCc3ccc4c(c3)OCO4)C2)c2ccccc2)cc1,30.6 µM (active)
10,OC[C@H]1O[C@H](O[C@H]2O[C@H](CO)[C@@H](O)[C@H](O)[C@H]2O)[C@H](O)[C@@H](O)[C@@H]1O,inactive
11,CC(C)(C)c1ccc(C(O)CCCN2CCC(C(O)(c3ccccc3)c3ccccc3)CC2)cc1 (stereo not given),9.44 µM (active)
12,CCCCC(CC)CN1CN(CC(CC)CCCC)CC(C)(N)C1 (stereo not given),8.04 µM (active)
13,Cc1cccc2cccnc12,inactive
14,CC(CO)Oc1ccccc1 (stereo not given),inactive
15,COC(=O)c1ccccc1OC,inactive
16,C/C=C/C=C/COC(=O)C(C)C,17.2 µM (active)
17,CCCCC(CC)COC(=O)CCCCC(=O)OCc1ccccc1 (stereo not given),inactive
18,O=S(=O)(O)c1ccc(N=Nc2c(O)ccc3ccccc23)cc1,54.5 µM (active)
19,CC[N+](CC)(CC)CCOc1ccc(/C=C/c2ccccc2)cc1,944 nM (active) and 750 nM (active)
20,O=C1C(c2[nH]c3ccc(S(=O)(=O)O)cc3c2O)=Nc2ccc(S(=O)(=O)O)cc21,inactive and 30.6 µM (active)
